# This excerpt belongs to a sample that is enriched for the strongest signals.
# Key:
# Experiment in all cases: glycan array binding signal (z-score within array); higher = stronger binding
# Conditions in all cases: glycan notation: IUPAC condensed, linker removed
# [1] = target: GlcNAc(b1-3)Gal(b1-4)GlcNAc(b1-6)[Gal(b1-3)]GalNAc
# How it was run: (§1)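 Columns mapping to the same glycan were averaged after glycan names were converted to IUPAC-condensed notation. The data come from 3228 arrays in the Consortium for Functional Glycomics database, limited to those with an available protein sequence. Binding is reported as a within-array Z-score averaged across arrays of one protein sequence and across linkers.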
# [2] = target: GlcNAc(b1-3)[GlcNAc(b1-6)]GalNAc
# How it was run: as §1
# Kdn(a2-6)Gal(b1-4)GlcNAc = target: Kdn(a2-6)Gal(b1-4)GlcNAc
# How it was run: as §1
# [3] = target: Man(a1-2)Man(a1-3)[Man(a1-2)Man(a1-6)]Man
# How it was run: as §1
# [4] = target: Man(a1-2)Man(a1-6)[Man(a1-3)]Man(a1-6)[Man(a1-2)Man(a1-2)Man(a1-3)]Man
# How it was run: as §1
# [5] = target: Neu5Ac(a2-3)Gal(b1-3)GlcNAc(b1-3)Gal(b1-3)GlcNAc
# How it was run: as §1
# [6] = target: Neu5Ac(a2-3)Gal(b1-3)GlcNAc(b1-3)GalNAc
# How it was run: as §1
# [7] = target: Neu5Ac(a2-3)Gal(b1-3)GlcNAc(b1-4)Gal(b1-4)Glc
# How it was run: as §1
# [8] = target: Neu5Ac(a2-3)Gal(b1-4)GlcNAc(b1-3)Gal(b1-4)GlcNAc
# How it was run: as §1
# [9] = target: Neu5Ac(a2-3)Gal(b1-4)GlcNAc(b1-3)Gal(b1-4)GlcNAc(b1-3)Gal(b1-4)GlcNAc(b1-2)Man(a1-3)[Neu5Ac(a2-3)Gal(b1-4)GlcNAc(b1-3)Gal(b1-4)GlcNAc(b1-3)Gal(b1-4)GlcNAc(b1-2)Man(a1-6)]GalNAc
# How it was run: as §1
# [10] = target: Neu5Ac(a2-3)Gal(b1-4)[Fuc(a1-3)]GlcNAc(b1-3)GalNAc
# How it was run: as §1
# [11] = target: Neu5Ac(a2-6)Gal(b1-4)GlcNAc(b1-2)Man(a1-3)Man(b1-4)GlcNAc(b1-4)GlcNAc
# How it was run: as §1
# [12] = target: Neu5Ac(a2-6)Gal(b1-4)GlcNAc(b1-2)[Neu5Ac(a2-6)Gal(b1-4)GlcNAc(b1-6)]Man(a1-6)[Neu5Ac(a2-6)Gal(b1-4)GlcNAc(b1-2)Man(a1-3)][GlcNAc(b1-4)]Man(b1-4)GlcNAc(b1-4)GlcNAc
# How it was run: as §1
# Neu5Ac(a2-6)GalNAc = target: Neu5Ac(a2-6)GalNAc
# How it was run: as §1
# [13] = target: Neu5Ac(a2-8)Neu5Ac(a2-3)Gal(b1-4)Glc
# How it was run: as §1
# [14] = target: Neu5Ac(a2-8)Neu5Ac(a2-3)Gal(b1-4)GlcNAc
# How it was run: as §1
# [15] = target: Neu5Ac(a2-8)Neu5Ac(a2-8)Neu5Ac(a2-3)[Gal(b1-3)GalNAc(b1-4)]Gal(b1-4)Glc
# How it was run: as §1
# [16] = target: Neu5Ac9Ac(a2-6)Gal(b1-4)GlcNAc
# How it was run: as §1
# [17] = target: Neu5Gc(a2-8)Neu5Ac(a2-3)Gal(b1-4)GlcNAc
# How it was run: as §1
# Fuc(a1-2)Gal(b1-4)Glc = target: Fuc(a1-2)Gal(b1-4)Glc
# How it was run: as §1
# [18] = target: Fuc(a1-2)Gal(b1-4)GlcNAc6S
# How it was run: as §1
# [19] = target: Fuc(a1-2)Gal6S(b1-4)GlcNAc
# How it was run: as §1
# [20] = target: Fuc(a1-2)[GalNAc(a1-3)]Gal(b1-4)GlcNAc(b1-2)Man(a1-3)[Fuc(a1-2)[GalNAc(a1-3)]Gal(b1-4)GlcNAc(b1-2)Man(a1-6)]Man(b1-4)GlcNAc(b1-4)GlcNAc
# How it was run: as §1
# [21] = target: Fuc(a1-3)[Gal(b1-4)]GlcNAc(b1-2)Man(a1-3)[Fuc(a1-3)[Gal(b1-4)]GlcNAc(b1-2)Man(a1-6)]Man(b1-4)GlcNAc(b1-4)GlcNAc
# How it was run: as §1
# [22] = target: Fuc(a1-3)[Gal(b1-4)]GlcNAc(b1-4)Gal(b1-4)[Fuc(a1-3)]GlcNAc
# How it was run: as §1
# [23] = target: Gal(a1-3)Gal(b1-3)[Fuc(a1-4)]GlcNAc(b1-2)Man(a1-3)[Gal(a1-3)Gal(b1-3)[Fuc(a1-4)]GlcNAc(b1-2)Man(a1-6)]Man(b1-4)GlcNAc(b1-4)GlcNAc
# How it was run: as §1
# [24] = target: Gal(a1-4)Gal(b1-4)GlcNAc(b1-2)Man(a1-3)[Gal(a1-4)Gal(b1-4)GlcNAc(b1-2)Man(a1-6)]Man(b1-4)GlcNAc(b1-4)GlcNAc
# How it was run: as §1
# Gal(b1-2)Gal = target: Gal(b1-2)Gal
# How it was run: as §1
# [25] = target: Gal(b1-3)[Fuc(a1-4)]GlcNAc(b1-2)Man(a1-3)[Gal(b1-3)[Fuc(a1-4)]GlcNAc(b1-2)Man(a1-6)]Man(b1-4)GlcNAc(b1-4)GlcNAc
# How it was run: as §1
# [26] = target: Gal(b1-3)[Neu5Ac(a2-6)]GalNAc
# How it was run: as §1
# [27] = target: Gal(b1-4)GlcNAc(b1-2)Man(a1-3)[Gal(b1-4)GlcNAc(b1-2)Man(a1-6)]Man(b1-4)GlcNAc(b1-4)[Fuc(a1-6)]GlcNAc
# How it was run: as §1
# [28] = target: Gal(b1-4)GlcNAc(b1-3)Gal(b1-3)GlcNAc
# How it was run: as §1
# [29] = target: Gal(b1-4)GlcNAc(b1-3)Gal(b1-4)Glc
# How it was run: as §1
# [30] = target: Gal(b1-4)GlcNAc(b1-6)Gal(b1-4)GlcNAc
# How it was run: as §1
# Gal3S(b1-4)Glc = target: Gal3S(b1-4)Glc
# How it was run: as §1
# [31] = target: Gal3S(b1-4)[Fuc(a1-3)]Glc6S
# How it was run: as §1
# [32] = target: GalNAc(b1-4)GlcNAc(b1-2)Man(a1-3)[GalNAc(b1-4)GlcNAc(b1-2)Man(a1-6)]Man(b1-4)GlcNAc(b1-4)GlcNAc
# How it was run: as §1
# [33] = target: GlcNAc(a1-4)Gal(b1-4)GlcNAc
# How it was run: as §1
# [34] = target: Kdn(a2-3)Gal(b1-4)[Fuc(a1-3)]GlcNAc
# How it was run: as §1
# [35] = target: Neu5Ac(a2-3)Gal(b1-3)GlcNAc(b1-3)Gal(b1-4)GlcNAc
# How it was run: as §1
# [36] = target: Neu5Ac(a2-3)Gal(b1-3)[Fuc(a1-4)]GlcNAc(b1-3)Gal(b1-4)[Fuc(a1-3)]GlcNAc
# How it was run: as §1
# [37] = target: Neu5Ac(a2-3)Gal(b1-4)GlcNAc(b1-3)Gal(b1-4)[Fuc(a1-3)]GlcNAc
# How it was run: as §1
# [38] = target: Neu5Ac(a2-3)Gal(b1-4)[Fuc(a1-3)]GlcNAc(b1-3)Gal(b1-4)GlcNAc
# How it was run: as §1
# [39] = target: Neu5Ac(a2-3)Gal(b1-4)[Fuc(a1-3)]GlcNAc(b1-6)[Neu5Ac(a2-3)Gal(b1-3)]GalNAc
# How it was run: as §1
# [40] = target: Neu5Ac(a2-3)GalNAc(b1-4)GlcNAc
# How it was run: as §1
# [41] = target: Neu5Ac(a2-3)[GalNAc(b1-4)]Gal(b1-4)GlcNAc(b1-3)GalNAc
# How it was run: as §1
# [42] = target: Neu5Ac(a2-3)[Neu5Ac(a2-6)]GalNAc
# How it was run: as §1
# [43] = target: Neu5Ac(a2-6)Gal(b1-4)GlcNAc(b1-2)Man(a1-6)Man(b1-4)GlcNAc(b1-4)GlcNAc
# How it was run: as §1
# [44] = target: Neu5Ac9Ac(a2-3)Gal(b1-3)GlcNAc
# How it was run: as §1
# [45] = target: Neu5Gc(a2-3)Gal(b1-3)[Fuc(a1-4)]GlcNAc
# How it was run: as §1
# [46] = target: Neu5Gc(a2-6)Gal(b1-4)GlcNAc
# How it was run: as §1
binder,measurement,setting,value
"CD4 (Rattus norvegicus), P05540 (protein) MCRGFSFRHLLPLLLLQLSKLLVVTQGSTSITAYKSEGESAEFSFPLNLGEESLQGELRWKAEKAPSSQSWITFSLKNQKVSVQKSTSNPKFQLSETLPLTLQIPQVSLQFAGSGNLTLTLDRGILYQEVNLVVMKVTQPDSNTLTCEVMGPTSPKMRLILKQENQEARVSRQEKVIQVQAPEAGVWQCLLSEGEEVKMDSKIQVLSKGLNSGGGSGGGTGGGDLAPQMLRELQETNAALQDVRELLRQQVKEITFLKNTVMECDACGLDRNLPPLAPLGPHPETLVKVKDAEDQLGARVGYIELDLNSGKILESFRPEERFPMMSTFKVLLCGAVLSRIDAGQEQLGRRIHYSQNDLVEYSPVTEKHLTDGMTVRELCSAAITMSDNTAANLLLTTIGGPKELTAFLHNMGDHVTRLDRWEPELNEAIPNDERDTTMPVAMATTLRKLLTGELLTLASRQQLIDWMEADKVAGPLLRSALPAGWFIADKSGAGERGSRGIIAALGPDGKPSRIVVIYTTGSQATMDERNRQIAEIGASLIKHW",glycan array binding signal (z-score),[1],-0.267
same,glycan array binding signal (z-score),[2],-0.65
same,glycan array binding signal (z-score),Kdn(a2-6)Gal(b1-4)GlcNAc,-1.16
same,glycan array binding signal (z-score),[3],-0.568
same,glycan array binding signal (z-score),[4],1.05
same,glycan array binding signal (z-score),[5],0.207
same,glycan array binding signal (z-score),[6],-0.719
same,glycan array binding signal (z-score),[7],-1.28
same,glycan array binding signal (z-score),[8],-1.14
same,glycan array binding signal (z-score),[9],3.17
same,glycan array binding signal (z-score),[10],2.77
same,glycan array binding signal (z-score),[11],0.03
same,glycan array binding signal (z-score),[12],-1.55
same,glycan array binding signal (z-score),Neu5Ac(a2-6)GalNAc,-0.467
same,glycan array binding signal (z-score),[13],-0.183
same,glycan array binding signal (z-score),[14],0.265
same,glycan array binding signal (z-score),[15],0.105
same,glycan array binding signal (z-score),[16],0.028
same,glycan array binding signal (z-score),[17],-0.129
"PEB1 (Campylobacter jejuni), Q0P9X8 (protein) MVFRKSLLKLAVFALGACVAFSNANAAEGKLESIKSKGQLIVGVKNDVPHYALLDQATGEIKGFEVDVAKLLAKSILGDDKKIKLVAVNAKTRGPLLDNGSVDAVIATFTITPERKRIYNFSEPYYQDAIGLLVLKEKKYKSLADMKGANIGVAQAATTKKAIGEAAKKIGIDVKFSEFPDYPSIKAALDAKRVDAFSVDKSILLGYVDDKSEILPDSFEPQSYGIVTKKDDPAFAKYVDDFVKEHKNEIDALAKKWGL",glycan array binding signal (z-score),Fuc(a1-2)Gal(b1-4)Glc,-0.354
same,glycan array binding signal (z-score),[18],-0.084
same,glycan array binding signal (z-score),[19],0.768
same,glycan array binding signal (z-score),[20],1.37
same,glycan array binding signal (z-score),[21],-0.842
same,glycan array binding signal (z-score),[22],0.229
same,glycan array binding signal (z-score),[23],3.87
same,glycan array binding signal (z-score),[24],3.37
same,glycan array binding signal (z-score),Gal(b1-2)Gal,0.469
same,glycan array binding signal (z-score),[25],4.54
same,glycan array binding signal (z-score),[26],-0.718
same,glycan array binding signal (z-score),[27],0.818
same,glycan array binding signal (z-score),[28],0.014
same,glycan array binding signal (z-score),[29],-0.613
same,glycan array binding signal (z-score),[30],-1.39
same,glycan array binding signal (z-score),Gal3S(b1-4)Glc,-1.26
same,glycan array binding signal (z-score),[31],0.849
same,glycan array binding signal (z-score),[32],4.17
same,glycan array binding signal (z-score),[33],0.303
same,glycan array binding signal (z-score),[34],-0.113
same,glycan array binding signal (z-score),[4],-0.547
same,glycan array binding signal (z-score),[35],-0.813
same,glycan array binding signal (z-score),[36],0.311
same,glycan array binding signal (z-score),[37],-0.941
same,glycan array binding signal (z-score),[38],3.14
same,glycan array binding signal (z-score),[10],8.24
same,glycan array binding signal (z-score),[39],3.1
same,glycan array binding signal (z-score),[40],-0.108
same,glycan array binding signal (z-score),[41],-0.77
same,glycan array binding signal (z-score),[42],-0.361
same,glycan array binding signal (z-score),[43],1.09
same,glycan array binding signal (z-score),[44],-0.504
same,glycan array binding signal (z-score),[45],-0.646
same,glycan array binding signal (z-score),[46],0.988
